# Bioassay records as filed in PubChem.
# GSH fluor: GSH bead compound fluorescence profile; fluorescence (KMESF) at 10 µM; hit rate 0.25% among 190,000; GSH beads flow cytometry, compound fluorescence 488/530 nm; hits give high values; AID 1776; in the data active means fluorescence above about 89;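 further: glutathione beads carrying GST-tagged Bcl family fusion proteins plus one bare bead set; values are compound well signal with DMSO vehicle wells as background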
# RGS7-Gao: modulates binding of RGS7 to human Galphao | P09471 | hit rate 0.35% among 220,000 | AID 1439 | binding response (% of control), % at 10 µM | Multiplexed bead flow cytometry; actives lie on both sides; in the data active means binding response below about 49% or above about 150%; inconclusive means no clear call, values can overlap the other calls; inactive means in between;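 further: fluorescent Galphao held in activated GDP-AlF4 state binding bead-coupled RGS7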
# Target sequence (P09471 whole entry, looked up): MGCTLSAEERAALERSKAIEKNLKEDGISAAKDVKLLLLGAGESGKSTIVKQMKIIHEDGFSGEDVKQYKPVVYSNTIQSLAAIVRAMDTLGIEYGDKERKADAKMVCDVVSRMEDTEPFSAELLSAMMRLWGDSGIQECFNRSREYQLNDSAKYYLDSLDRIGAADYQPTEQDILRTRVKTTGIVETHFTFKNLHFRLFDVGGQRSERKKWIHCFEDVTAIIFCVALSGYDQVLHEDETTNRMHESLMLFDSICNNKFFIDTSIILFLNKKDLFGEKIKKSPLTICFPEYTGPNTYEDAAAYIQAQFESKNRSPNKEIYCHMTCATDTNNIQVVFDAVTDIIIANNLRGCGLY
# RGS16-Gao: regulators of human RGS16-Galphao interaction. O15492+P09471. binding response (% of control), % at 10 µM. hit rate 0.38% among 220,000. AID 1441. bead-based flow cytometry RGS16-Galphao binding, fluorescence; actives lie on both sides;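 further: Galphao activated by GDP with aluminum fluoride before binding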
# Target sequence (O15492 whole entry, looked up): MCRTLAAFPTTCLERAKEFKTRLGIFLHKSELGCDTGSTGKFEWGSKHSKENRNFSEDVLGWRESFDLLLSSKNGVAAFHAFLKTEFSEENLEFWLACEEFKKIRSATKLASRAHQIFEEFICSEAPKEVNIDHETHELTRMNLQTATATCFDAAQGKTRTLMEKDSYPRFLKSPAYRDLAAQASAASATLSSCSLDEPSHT
# Target sequence (P09471 whole entry, looked up): as the sequence (P09471 whole entry, looked up) above
# Avidin bead fluor: compound fluoresces at 488/530 nm on avidin beads; compound fluorescence 488/530 nm, flow cytometry; hits give high values; fluorescence (KMESF) at 10 µM; hit rate 0.38% among 220,000; AID 1775; in the data active means fluorescence above about 47
# RGS8-Gao reg: modulates binding of RGS8 to human Galphao. multiplexed bead flow cytometry; actives lie on both sides. P09471. hit rate 0.34% among 220,000. response (percent of control binding), % at 10 µM; in the data active means response below about 60% or above about 140%; inactive means in between;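 further: Galphao activated as the GDP aluminium fluoride complex binding bead-coupled RGS8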
# RGS4-Gao reg: modulates binding of RGS4 to human Galphao | AID 1415 | binding response (% of control), % at 10 µM | Multiplexed bead flow cytometry; actives lie on both sides | P09471 | hit rate 0.33% among 220,000; in the data active means binding response below about 49% or above about 150%; inactive means in between;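 further: fluorescent Galphao activated with aluminum fluoride binding bead-coupled RGS4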
# RGS4-Gao HTS: regulators of human RGS4-Galphao interaction; shares compounds with RGS16-Gao; multiplexed bead flow cytometry, RGS–Galpha-o binding; RGS4–Galpha-o binding response, % at 10 µM; hit rate 99% among 1,600; AID 1504;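 further: fluorescently labeled Galpha-o bound to GDP with aluminium fluoride binding biotinylated RGS beads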
# Biotin-avidin: interferes with biotinylated probe binding to avidin beads; 1,700 tested, under 10 active; AID 1783; shares compounds with RGS16-Gao; inhibition, % at 10 µM; streptavidin beads, fluorescein-biotin binding, flow cytometry;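 active means inhibition above 50%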;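 further: median green fluorescence of gated singlet beads compared with DMSO control wells; 0% = DMSO wells and 100% = complete loss of bead fluorescence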
# RGS8-Gao single: RGS8-Galphao interaction regulation, single point confirmation | shares compounds with RGS16-Gao | bead-based flow cytometry RGS8-Galphao binding, fluorescence; actives lie on both sides | binding response (% of control), % at 10 µM | hit rate 3% among 1,700 | AID 1836; in the data active means binding response below about 72% or above about 130%; inactive means in between;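 further: Galphao activated as GDP AlF4 complex before binding bead RGS8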
# RGS7-Gao single: confirmation of regulators of human RGS7-Galphao interaction; hit rate 7.8% among 1,700; bead-based flow cytometry RGS7-Galphao binding; actives lie on both sides; response (percent of control binding), % at 10 µM; shares compounds with RGS16-Gao; in the data active means response below about 75% or above about 130%; inactive means in between;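 further: fluorescent Galphao activated with GDP and aluminum fluoride binding bead-coupled RGS7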
# RGS16-Gao single: confirmation of regulators of human RGS16-Galphao interaction; shares compounds with RGS16-Gao; bead-based flow cytometry, RGS16-Galphao binding; actives lie on both sides; response (% of control binding), % at 10 µM; hit rate 4% among 1,700; in the data active means response below about 74% or above about 130%; inactive means in between;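 further: Galphao activated as the GDP aluminium fluoride complex binding bead-coupled RGS16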
# RGS4-Gao single: RGS4-Galphao interaction regulation, single point confirmation; RGS4-Galphao binding, multiplexed bead flow cytometry; actives lie on both sides; binding response (% of control), % at 10 µM; hit rate 4% among 1,700; shares compounds with RGS16-Gao; in the data active means binding response below about 74% or above about 130%; inactive means in between
# RGS19-Gao conf: RGS19-Galphao interaction regulation, single point confirmation. shares compounds with RGS16-Gao. bead-based flow cytometry RGS19-Galphao binding; actives lie on both sides. response (percent of control binding), % at 10 µM. hit rate 5% among 1,700; in the data active means response below about 50% or above about 160%; inactive means in between;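 further: 100% = no compound control and 0% = blank background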
# The depositor's hits bear a star; i = inactive; ? = inconclusive; . = not tested or not shown; [ ] = remark or other dose. Rows were chosen to be rich in hits. Some 1.2% of all compounds tested hit in one or more screens of this group. Unless noted, how the calls were made is not given here.
SMILES,GSH fluor,RGS7-Gao,RGS16-Gao,Avidin bead fluor,RGS8-Gao reg,RGS4-Gao reg,RGS4-Gao HTS,Biotin-avidin,RGS8-Gao single,RGS7-Gao single,RGS16-Gao single,RGS4-Gao single,RGS19-Gao conf
COC(=O)c1sccc1NC(=O)c1cc(C)on1,44,96,.,.,110,99,.,-1,100,103,102,100,112
COc1ccc(C(=O)Nc2ccccc2C(=O)N(Cc2ccco2)C(C(N)=O)C(C)C)cc1 (stereo not drawn),12,140,333,104*,144*[activator],225*[activator],.,1,96,79,92,83,104
CNC(=O)c1ccccc1Sc1ccccc1CO,.,?,98,7,81,94,.,0,110,106,112,106,106
COC(=O)c1cc(-c2ccc(S(=O)(=O)N3CCCCC3)cc2)c(C(F)(F)F)s1,.,?,103,6,99,101,.,.,.,.,.,.,.
COc1ccc(-n2nc(C(=O)NCC(=O)N3CCN(C)CC3)c3ccccc3c2=O)cc1OC,40,110,222,7,142*[activator],108,108*,0,100,99,98,98,92
COc1ccc(CNC(=O)C2CSC(c3ccc(OC)cc3)N2C(C)=O)cc1 (stereo not drawn),28,217*[activator],82,123*,70,106,106*,-2,103,104,103,103,106
Cc1ccc(C(=O)N/N=C/C=C/c2ccccc2)o1,20,230*[activator],116,36,98,113,113*,0,98,97,96,95,106
Cc1ccc(NCc2nnc(SCC(=O)O)n2Cc2ccccc2)cc1Cl,11,104,102,10,99,102,.,.,.,.,.,.,.
COCCCn1c(-c2ccc(Cl)cc2)n[nH]c1=S,33,.,.,.,.,.,.,2,99,109,96,101,99
CC(C)OC(=O)C1C(=O)CC(C)(O)C(C(=O)OC(C)C)C1c1ccccc1 (stereo not drawn),15,1.8*,-3.2*,-1,5.7*,2.3*,.,-2,101,101,102,101,103
C=CCNC(=O)NC(=O)COC(=O)c1ccccc1Sc1ccc(C(F)(F)F)cc1[N+](=O)[O-],8,103,184*[activator],12,118,106,106*,0,105,112,108,108,108
CN1CCN(C2=C(Cl)C(=O)C(c3cnc(N4CCCCC4)s3)=C(Cl)C2=O)CC1,34,76,14*,2,64,70,70*,0,27*,18*,-8.3*,63*,-8.1*
Cc1ccc2nc(C)c3c(c2c1)SCC3,.,?,193*[activator],102*,103,207*[activator],.,0,101,100,102,101,107
c1ccc2c(c1)OCCOCCOc1ccccc1OCCOCCO2,10,191*[activator],75,2,145*[activator],187*[activator],.,1,109,116,114,104,143
Cc1nnc(SCC(=O)N2CCN(c3ccccc3)CC2)n(N)c1=O,19,98,101,6,100,103,.,.,.,.,.,.,.
CCOC(=O)c1sc(NC(=O)Nc2ccc(F)cc2)nc1C,4,91,25*,9,73,91,91*,1,99,105,102,105,103
Cc1cc(C(=O)COC(=O)c2cccnc2Cl)c(C)n1-c1c(C)n(C)n(-c2ccccc2)c1=O,11,106,117,26,109,108,.,.,.,.,.,.,.
CN(/N=C/c1cccnc1)c1cnc2ccccc2n1,9,100,110,22,104,104,.,.,.,.,.,.,.
COc1ccc(N2CCN(C(=O)c3ccc(COc4ccc5c(C)cc(=O)oc5c4)cc3)CC2)cc1,24,158*[activator],100,84*,99,180*[activator],.,-1,102,98,102,100,95
CC(C)OC(=O)CSc1nnc(-c2cnccn2)n1Cc1ccco1,16,101,102,29,100,103,.,.,.,.,.,.,.
CC1CN/C(=C\C(=O)c2ccccc2)C(=O)N1 (stereo not drawn),21,44*,42,3,56*,49*,.,i,101,106,106,102,104
C#Cc1ccc([C@H]2C=C(C(=O)NCc3ccccc3)O[C@@H](OCC)[C@@H]2CCCO)cc1,21,101,100,6,103,101,.,.,.,.,.,.,.
CC(=O)N1CCN(S(=O)(=O)c2cccc(C(=O)OCC(=O)NC(=O)c3cccn3C)c2)CC1,15,108,185*[activator],6,125,112,112*,-2,93,81,91,88,83
COc1ccc(C(CC(=O)O)NS(=O)(=O)c2ccc(C)cc2)cc1OC (stereo not drawn),36,12*,13*,0,12*,21*,.,0,100,98,98,100,99
CCCCNC(=O)COC(=O)c1cc(C)oc1C,14,103,101,6,98,102,.,.,.,.,.,.,.
SMILES,GSH fluor,RGS7-Gao,RGS16-Gao,Avidin bead fluor,RGS8-Gao reg,RGS4-Gao reg,RGS4-Gao HTS,Biotin-avidin,RGS8-Gao single,RGS7-Gao single,RGS16-Gao single,RGS4-Gao single,RGS19-Gao conf
Cc1ccsc1C1C2=C(CCCC2=O)Nc2ncnn21 (stereo not drawn),25,99,102,14,102,99,.,.,.,.,.,.,.
CCC(c1nnnn1Cc1cccs1)N1CCN(C2CCCC2)CC1 (stereo not drawn),28,108,104,19,105,104,.,.,.,.,.,.,.
CCC1CCCCN1C(=O)CSc1nc(N)cc(N)n1 (stereo not drawn),13,97,110,11,100,100,.,.,.,.,.,.,.
O=C(CSc1ncn[nH]1)Nc1ccc(S(=O)(=O)Nc2ncccn2)cc1,21,101,104,6,101,97,.,.,.,.,.,.,.
COc1cccc(CNC23CC4CC(CC(C4)C2)C3)c1OCc1ccccc1,24,90,97,6,98,93,.,.,.,.,.,.,.
CC(C)(C)NC(=O)NC(=O)CN1CCN(c2ncc(C(F)(F)F)cc2Cl)CC1,41,.,.,.,.,.,.,0,98,89,92,94,94
